# Experimental data published in PubChem BioAssay (NCATS).
# Values joined by “and” are separate entries in the source; they are usually repeats but may differ in a detail not shown here. Identical values can stand only once. Records with an inconclusive call do not appear. Entries that show only a call come without a potency. Values without a mark were called inactive. Active and inactive are the calls of the source. Unless noted, calls come from the whole dose curve; as a rule, active = well fitted curve in the direction sought with a large enough effect; inconclusive = small, poorly fitted or top-dose-only effect, or another doubt; inactive = no such curve, though single readings can be large; an effect the other way counts as inactive or inconclusive.
# Legend:
# [1] = biological target: Cellular tumor antigen p53 (Homo sapiens) (UniProt P04637); assay: Primary qHTS for small molecule compounds that upregulate eGFP-tagged delta133p53alpha (in N-terminal) cells. (AID 2060322); conditions: NCI-H358 eGFP-delta133p53alpha fluorescence, 24 h; activation: hits give high values; note: series mostly up to about 56 µM; nearly all actives have a fitted effect of over 75% in size
# Chain of Cellular tumor antigen p53 (Homo sapiens) (P04637 whole entry, looked up): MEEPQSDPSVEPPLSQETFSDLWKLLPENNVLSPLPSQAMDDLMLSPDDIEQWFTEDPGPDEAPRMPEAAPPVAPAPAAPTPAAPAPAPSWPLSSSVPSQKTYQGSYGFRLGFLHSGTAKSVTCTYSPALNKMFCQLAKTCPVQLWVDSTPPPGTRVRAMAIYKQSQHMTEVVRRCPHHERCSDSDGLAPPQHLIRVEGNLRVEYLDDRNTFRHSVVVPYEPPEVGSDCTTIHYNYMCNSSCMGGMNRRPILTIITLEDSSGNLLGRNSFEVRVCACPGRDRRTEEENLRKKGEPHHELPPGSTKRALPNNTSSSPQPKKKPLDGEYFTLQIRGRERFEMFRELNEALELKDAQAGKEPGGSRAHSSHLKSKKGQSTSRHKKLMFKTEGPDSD
# Procedure, shortened: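 NCI-H358 cells pre-induced 24 h with 10 ng/ml doxycycline to express N-terminal eGFP-delta133p53alpha, then dosed 24 h at 37C without doxycycline; fixed, Hoechst-stained, GFP intensity by laser scanning cytometry, normalized to DMSO (0%) and 57.5 uM 5-azacytidine (100%).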
# [2] = BET inhibitor-based combinations targeting novel dependencies in MECOM-rearranged (r) AML: MV-4-11 cell line (AID 2202233); note: nearly all actives have a fitted effect of over 45% in size; note: potency is the fitted concentration of half-maximal effect
# Procedure, shortened: (§1)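 Luminescent ATP readout (CellTiter-Glo, 15 min at room temperature) after 48 hr drug exposure gave viability. Dose-response curves, normalized to DMSO and empty-well controls, were summarized as area under the curve and its mean-centred Z-score.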
# [3] = BET inhibitor-based combinations targeting novel dependencies in MECOM-rearranged (r) AML: UCSD-AML1 cell line (AID 2202235); note: nearly all actives have a fitted effect of over 40% in size; note: potency is the fitted concentration of half-maximal effect
# Procedure, shortened: as §1
# [4] = BET inhibitor-based combinations targeting novel dependencies in MECOM-rearranged (r) AML: AML-191 cell line (AID 2202236; note: nearly all actives have a fitted effect of over 35% in size; note: potency is the fitted concentration of half-maximal effect)
# Procedure, shortened: (§2)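 Luminescent ATP readout (CellTiter-Glo) after 48 hr drug exposure gives viability. Curves span 11 concentrations and are normalized to DMSO and empty wells. Activity is reported as area under the curve and its Z-transform within each cell line.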
# [5] = BET inhibitor-based combinations targeting novel dependencies in MECOM-rearranged (r) AML: HNT-34 cell line (AID 2202234); note: nearly all actives have a fitted effect of over 35% in size; note: potency is the fitted concentration of half-maximal effect
# Procedure, shortened: as §1
# [6] = BET inhibitor-based combinations targeting novel dependencies in MECOM-rearranged (r) AML: AML-194 cell line (AID 2202237; note: nearly all actives have a fitted effect of over 40% in size; note: potency is the fitted concentration of half-maximal effect)
# Procedure, shortened: as §2
# [7] = biological target: Cellular tumor antigen p53 (Homo sapiens) (UniProt P04637); assay: Primary qHTS for small molecule compounds that upregulate eGFP-tagged delta133p53alpha (in C-terminal) cells. (AID 2060324)
# Procedure, shortened: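 NCI-H358 cells pre-induced 24 h with 100 ng/ml doxycycline to express delta133p53alpha-eGFP, then dosed in doxycycline-free medium for 24 h at 37C. Fixed, Hoechst-stained; GFP intensity by laser scanning cytometry, normalized to DMSO wells.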
# [8] = biological target: Aldehyde dehydrogenase, mitochondrial (Homo sapiens) (UniProt P05091); assay: qHTS for Inhibitors of the Aldehyde Dehydrogenase Family (ALDH2) Validation screens (AID 2061302; active = well fitted inhibition curve with a large enough effect; title and protocol of this record describe different tests)
structure (smiles),measurement,setting,value
CCCCc1oc2ccccc2c1C(=O)c1cc(I)c(OCCN(CC)CC)c(I)c1,activation,[1],-16.4% and -32.6%
same,Potency,[2],18.6 µM (active)
same,Potency,[3],23.5 µM (active)
same,Potency,[4],20.9 µM (active)
COC1CCC(N(C(=O)C2CCC(C)CC2)c2cc(C3=CCCCC3)sc2C(=O)O)CC1 (stereo unspecified),activation,[1],-11.2%
same,Potency,[5],inactive
same,Potency,[4],inactive
same,Potency,[6],inactive
N#CC(c1ccc(Cl)cc1)c1c(Cl)cc(-n2ncc(=O)[nH]c2=O)cc1Cl (stereo unspecified),activation,[1],-23%
same,Potency,[2],inactive
same,Potency,[4],16.6 µM (active)
same,Potency,[6],inactive
S=P(N1CC1)(N1CC1)N1CC1,activation,[1],31.6%
same,Potency,[2],20.9 µM (active)
same,Potency,[3],inactive
same,Potency,[4],26.3 µM (active)
CC(=O)NC(CS)C(=O)O (stereo unspecified),activation,[1],60.6%
same,Potency,[2],inactive
same,Potency,[5],inactive
same,Potency,[3],inactive
same,Potency,[4],inactive
same,Potency,[6],inactive
Cc1ccc(NC(=O)c2ccc(CN3CCN(C)CC3)cc2)cc1Nc1nccc(-c2cccnc2)n1,activation,[1],-19.4% and -18.4% and -2.86%
same,Potency,[3],inactive
O=C1CCc2ccc(OCCCCN3CCN(c4cccc(Cl)c4Cl)CC3)cc2N1,activation,[1],-4.19%
same,Potency,[2],16.6 µM (active)
same,Potency,[5],20.9 µM (active)
same,Potency,[3],23.5 µM (active)
same,Potency,[4],23.5 µM (active)
same,Potency,[6],26.3 µM (active)
Cc1cccc(C#Cc2ccccc2)n1,Potency,[7],inactive
same,Potency,[8],inactive
Cc1cc2c(F)c(Oc3ncnn4cc(OC[C@@H](C)O)c(C)c34)ccc2[nH]1,activation,[1],-34.1%
same,Potency,[3],inactive
CCCCCCCc1ccc(CCc2cccc(O)c2C(=O)O)cc1,activation,[1],-21.9% and 7.82%
same,Potency,[6],inactive
Cc1ccc(S(=O)(=O)Nc2nc3ccccc3nc2Nc2ccc3nsnc3c2)cc1,activation,[1],6.55%
same,Potency,[2],inactive
same,Potency,[5],inactive
same,Potency,[3],inactive
same,Potency,[6],inactive
CN=c1nc(-c2ccccc2)n(-c2ccccc2)s1,Potency,[7],inactive
O=C(O)c1c(Cl)c(Cl)c(Cl)c(Cl)c1-c1c2cc(I)c(=O)c(I)c-2oc2c(I)c(O)c(I)cc12,activation,[1],-18.2%
same,Potency,[2],inactive
same,Potency,[3],5.9 µM (active)
COc1cc2ncn(-c3cc(OCc4ccccc4S(C)(=O)=O)c(C#N)s3)c2cc1OC,activation,[1],-10.5%
same,Potency,[2],inactive
same,Potency,[5],inactive
same,Potency,[4],inactive
same,Potency,[6],inactive
C[C@](Cc1ccc(O)c(O)c1)(NN)C(=O)O,Potency,[7],inactive
same,Potency,[8],inactive
CCCCCCCCCCCCCCCCCCN(CCCCCCCCCCCCCCCCCC)CCCN(CCO)CCO,Potency,[7],inactive
same,Potency,[8],inactive
CC(C)(C)c1onc(OCP(=O)(O)O)c1CC(N)C(=O)O (stereo unspecified),Potency,[7],inactive
same,Potency,[8],inactive
CCc1c(O)cc(O)c(C(=O)c2ccc(OCCN3CCOCC3)c(OC)c2)c1CC(=O)N(CCOC)CCOC,activation,[1],38.5%
same,Potency,[5],0.662 µM (active)
same,Potency,[3],0.263 µM (active)
N.N.O=C(O)C1(C(=O)O)CCC1.[Pt+2],Potency,[7],inactive
same,Potency,[8],inactive
